In ChEMBL document CHEMBL1961873, “Compounds: GSK PKIS; Assays: Nanosyn kinase panel” (2012):

How the values were obtained:
[1] = target: Fibroblast growth factor receptor 4 (Homo sapiens) (UniProt P22455); conditions: at 1 µM;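 note: reported figure is the averaged percent inhibition of FGFR4, from the GSK PKIS kinase screening panel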
[2] = target: Tyrosine-protein kinase Fgr (Homo sapiens) (UniProt P09769); conditions: at 0.1 µM
[3] = target: Tyrosine-protein kinase Fgr (Homo sapiens) (UniProt P09769); conditions: at 1 µM
[4] = target: Vascular endothelial growth factor receptor 1 (Homo sapiens) (UniProt P17948); conditions: at 0.1 µM
Sequence of Vascular endothelial growth factor receptor 1 (Homo sapiens) (P17948 whole entry): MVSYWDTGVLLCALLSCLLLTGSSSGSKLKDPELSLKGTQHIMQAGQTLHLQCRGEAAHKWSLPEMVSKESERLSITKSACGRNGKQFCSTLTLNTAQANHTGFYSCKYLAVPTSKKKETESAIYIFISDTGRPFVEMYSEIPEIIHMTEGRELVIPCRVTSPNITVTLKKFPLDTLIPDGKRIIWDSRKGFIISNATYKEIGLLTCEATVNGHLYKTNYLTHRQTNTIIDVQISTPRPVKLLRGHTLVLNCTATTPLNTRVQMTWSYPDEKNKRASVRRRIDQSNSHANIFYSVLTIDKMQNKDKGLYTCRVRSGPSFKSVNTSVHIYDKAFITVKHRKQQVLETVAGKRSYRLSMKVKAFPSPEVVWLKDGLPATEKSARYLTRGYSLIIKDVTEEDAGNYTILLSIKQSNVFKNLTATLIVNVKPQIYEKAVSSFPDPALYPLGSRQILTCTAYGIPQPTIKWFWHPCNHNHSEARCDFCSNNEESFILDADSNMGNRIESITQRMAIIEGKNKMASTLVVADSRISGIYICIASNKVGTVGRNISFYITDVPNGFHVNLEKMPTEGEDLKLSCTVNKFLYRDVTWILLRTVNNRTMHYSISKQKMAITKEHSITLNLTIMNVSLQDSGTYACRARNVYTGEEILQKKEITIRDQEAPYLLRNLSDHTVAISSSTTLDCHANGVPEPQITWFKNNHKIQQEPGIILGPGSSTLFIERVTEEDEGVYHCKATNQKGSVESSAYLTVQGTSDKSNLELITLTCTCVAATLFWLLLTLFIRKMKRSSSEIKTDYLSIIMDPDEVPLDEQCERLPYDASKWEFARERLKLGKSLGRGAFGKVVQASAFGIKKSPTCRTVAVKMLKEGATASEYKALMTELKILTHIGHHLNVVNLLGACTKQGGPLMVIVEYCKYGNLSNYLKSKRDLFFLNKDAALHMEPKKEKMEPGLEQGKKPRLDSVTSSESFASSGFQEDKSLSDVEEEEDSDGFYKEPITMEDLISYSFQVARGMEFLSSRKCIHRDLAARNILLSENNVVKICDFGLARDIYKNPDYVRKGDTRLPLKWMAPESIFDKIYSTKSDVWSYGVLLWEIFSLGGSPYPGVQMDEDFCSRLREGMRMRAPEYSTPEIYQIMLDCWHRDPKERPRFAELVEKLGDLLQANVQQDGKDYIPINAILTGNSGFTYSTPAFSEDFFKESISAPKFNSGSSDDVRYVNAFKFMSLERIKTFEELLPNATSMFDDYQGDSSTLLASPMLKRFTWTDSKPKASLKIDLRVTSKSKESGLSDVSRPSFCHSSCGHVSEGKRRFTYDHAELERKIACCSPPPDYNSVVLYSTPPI

[5] = target: Vascular endothelial growth factor receptor 1 (Homo sapiens) (UniProt P17948); conditions: at 1 µM
[6] = target: Receptor-type tyrosine-protein kinase FLT3 (Homo sapiens) (UniProt P36888); conditions: at 0.1 µM
[7] = target: Receptor-type tyrosine-protein kinase FLT3 (Homo sapiens) (UniProt P36888); conditions: at 1 µM
[8] = tested on: T1, Receptor-type tyrosine-protein kinase FLT3 (Homo sapiens), P36888 [D835Y]; conditions: at 0.1 µM
T1 sequence (whole entry): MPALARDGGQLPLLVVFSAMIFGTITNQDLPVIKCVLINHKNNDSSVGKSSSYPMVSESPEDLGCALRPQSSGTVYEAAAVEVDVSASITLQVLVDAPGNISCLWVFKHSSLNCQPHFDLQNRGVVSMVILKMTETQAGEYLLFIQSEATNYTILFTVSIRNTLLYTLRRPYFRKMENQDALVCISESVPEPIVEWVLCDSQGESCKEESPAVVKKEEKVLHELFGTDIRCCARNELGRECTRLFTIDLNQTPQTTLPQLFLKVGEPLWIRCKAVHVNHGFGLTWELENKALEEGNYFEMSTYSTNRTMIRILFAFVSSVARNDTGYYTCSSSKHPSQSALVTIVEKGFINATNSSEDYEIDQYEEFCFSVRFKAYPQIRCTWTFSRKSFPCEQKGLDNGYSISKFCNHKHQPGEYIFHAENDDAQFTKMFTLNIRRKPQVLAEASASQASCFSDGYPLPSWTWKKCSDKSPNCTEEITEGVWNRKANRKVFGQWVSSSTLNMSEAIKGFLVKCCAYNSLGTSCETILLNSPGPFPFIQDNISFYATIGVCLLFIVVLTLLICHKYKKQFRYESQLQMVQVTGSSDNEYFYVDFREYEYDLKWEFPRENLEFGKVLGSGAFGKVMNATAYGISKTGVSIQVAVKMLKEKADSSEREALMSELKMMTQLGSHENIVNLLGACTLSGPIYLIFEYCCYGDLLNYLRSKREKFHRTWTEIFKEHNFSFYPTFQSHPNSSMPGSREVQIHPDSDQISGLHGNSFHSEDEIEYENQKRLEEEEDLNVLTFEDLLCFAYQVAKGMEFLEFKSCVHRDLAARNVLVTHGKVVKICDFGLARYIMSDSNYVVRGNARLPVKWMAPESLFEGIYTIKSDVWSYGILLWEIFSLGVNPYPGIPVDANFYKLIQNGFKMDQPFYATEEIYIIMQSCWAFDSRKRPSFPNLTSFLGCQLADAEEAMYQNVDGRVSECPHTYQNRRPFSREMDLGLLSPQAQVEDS

[9] = target: Non-receptor tyrosine-protein kinase TYK2 (Homo sapiens) (UniProt P29597); conditions: at 1 µM;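 note: values are mean percent inhibition of TYK2 kinase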
Sequence of Non-receptor tyrosine-protein kinase TYK2 (Homo sapiens) (P29597 whole entry): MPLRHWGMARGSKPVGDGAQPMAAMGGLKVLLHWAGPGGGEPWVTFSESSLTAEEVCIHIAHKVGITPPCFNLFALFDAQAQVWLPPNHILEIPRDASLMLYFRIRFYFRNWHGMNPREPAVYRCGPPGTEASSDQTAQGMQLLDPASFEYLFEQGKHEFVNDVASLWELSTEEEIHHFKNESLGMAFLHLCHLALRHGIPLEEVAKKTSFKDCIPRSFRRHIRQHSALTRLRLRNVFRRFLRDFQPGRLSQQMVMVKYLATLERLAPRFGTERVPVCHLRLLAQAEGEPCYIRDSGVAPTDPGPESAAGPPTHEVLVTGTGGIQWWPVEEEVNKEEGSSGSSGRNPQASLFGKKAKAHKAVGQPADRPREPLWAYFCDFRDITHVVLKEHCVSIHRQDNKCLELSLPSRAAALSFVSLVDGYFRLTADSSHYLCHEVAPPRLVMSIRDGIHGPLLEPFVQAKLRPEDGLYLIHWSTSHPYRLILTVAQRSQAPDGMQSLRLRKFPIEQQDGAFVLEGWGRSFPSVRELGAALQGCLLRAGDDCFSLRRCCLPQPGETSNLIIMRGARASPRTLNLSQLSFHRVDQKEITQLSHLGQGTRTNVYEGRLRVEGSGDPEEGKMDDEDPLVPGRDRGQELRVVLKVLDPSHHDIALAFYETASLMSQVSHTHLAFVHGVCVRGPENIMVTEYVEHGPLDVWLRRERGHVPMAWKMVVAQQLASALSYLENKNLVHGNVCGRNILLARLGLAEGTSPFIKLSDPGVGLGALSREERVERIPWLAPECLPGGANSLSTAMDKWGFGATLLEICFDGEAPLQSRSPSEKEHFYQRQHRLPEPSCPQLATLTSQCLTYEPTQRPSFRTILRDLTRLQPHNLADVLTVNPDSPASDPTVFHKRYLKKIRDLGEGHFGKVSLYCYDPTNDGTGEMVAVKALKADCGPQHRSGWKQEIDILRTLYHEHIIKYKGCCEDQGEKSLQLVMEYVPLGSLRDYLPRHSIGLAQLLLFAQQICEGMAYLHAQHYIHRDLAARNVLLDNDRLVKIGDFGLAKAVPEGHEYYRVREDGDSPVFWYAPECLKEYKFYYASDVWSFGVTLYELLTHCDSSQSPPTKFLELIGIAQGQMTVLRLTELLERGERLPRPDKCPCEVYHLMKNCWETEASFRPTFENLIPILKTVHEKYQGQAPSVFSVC

[10] = target: T2, Tyrosine-protein kinase receptor TYRO3 (Homo sapiens) (UniProt Q06418); conditions: at 0.1 µM
T2 sequence (whole entry): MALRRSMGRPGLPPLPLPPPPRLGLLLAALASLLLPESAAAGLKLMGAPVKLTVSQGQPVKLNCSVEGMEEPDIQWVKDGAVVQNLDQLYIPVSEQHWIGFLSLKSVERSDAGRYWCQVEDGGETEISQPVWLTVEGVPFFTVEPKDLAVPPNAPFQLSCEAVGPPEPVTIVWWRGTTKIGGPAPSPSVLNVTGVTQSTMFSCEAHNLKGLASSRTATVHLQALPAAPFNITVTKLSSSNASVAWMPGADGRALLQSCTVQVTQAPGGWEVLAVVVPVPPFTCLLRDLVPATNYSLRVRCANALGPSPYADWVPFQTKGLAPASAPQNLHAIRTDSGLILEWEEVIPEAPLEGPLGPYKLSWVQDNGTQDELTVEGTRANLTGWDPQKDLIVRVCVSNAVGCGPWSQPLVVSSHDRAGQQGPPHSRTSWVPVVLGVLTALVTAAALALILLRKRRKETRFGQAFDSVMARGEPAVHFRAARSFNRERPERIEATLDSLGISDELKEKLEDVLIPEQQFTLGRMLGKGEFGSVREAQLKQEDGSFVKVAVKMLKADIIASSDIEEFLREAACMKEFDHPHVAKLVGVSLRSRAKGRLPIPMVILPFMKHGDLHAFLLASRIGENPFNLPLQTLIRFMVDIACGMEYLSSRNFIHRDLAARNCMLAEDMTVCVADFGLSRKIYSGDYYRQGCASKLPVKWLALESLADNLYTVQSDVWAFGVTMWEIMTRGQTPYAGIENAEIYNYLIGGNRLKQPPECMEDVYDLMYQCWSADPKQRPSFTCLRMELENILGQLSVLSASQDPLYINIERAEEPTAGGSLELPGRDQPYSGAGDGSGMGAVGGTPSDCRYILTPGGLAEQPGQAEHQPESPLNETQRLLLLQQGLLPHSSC

[11] = target: T2, Tyrosine-protein kinase receptor TYRO3 (Homo sapiens); conditions: at 1 µM
[12] = target: Tyrosine-protein kinase Yes (Homo sapiens) (UniProt P07947); conditions: at 0.1 µM
Sequence of Tyrosine-protein kinase Yes (Homo sapiens) (P07947 2-543 limits assumed): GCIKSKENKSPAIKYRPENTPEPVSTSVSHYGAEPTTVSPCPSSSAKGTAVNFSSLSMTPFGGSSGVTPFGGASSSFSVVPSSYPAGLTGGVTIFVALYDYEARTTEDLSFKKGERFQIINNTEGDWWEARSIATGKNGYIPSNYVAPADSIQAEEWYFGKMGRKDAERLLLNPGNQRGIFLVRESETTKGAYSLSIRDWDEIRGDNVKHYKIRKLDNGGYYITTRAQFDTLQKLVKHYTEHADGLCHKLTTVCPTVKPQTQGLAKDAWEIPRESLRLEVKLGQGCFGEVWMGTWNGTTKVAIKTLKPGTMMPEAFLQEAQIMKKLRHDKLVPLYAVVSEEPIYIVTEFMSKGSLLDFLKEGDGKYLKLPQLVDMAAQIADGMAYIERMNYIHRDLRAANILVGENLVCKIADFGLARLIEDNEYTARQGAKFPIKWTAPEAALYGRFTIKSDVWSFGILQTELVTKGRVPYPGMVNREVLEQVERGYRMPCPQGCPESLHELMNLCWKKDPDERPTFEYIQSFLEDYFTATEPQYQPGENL

[13] = target: Tyrosine-protein kinase Yes (Homo sapiens) (UniProt P07947); conditions: at 1 µM
[14] = target: T3, Tyrosine-protein kinase ZAP-70 (Homo sapiens) (UniProt P43403); conditions: at 0.1 µM
T3 sequence (whole entry): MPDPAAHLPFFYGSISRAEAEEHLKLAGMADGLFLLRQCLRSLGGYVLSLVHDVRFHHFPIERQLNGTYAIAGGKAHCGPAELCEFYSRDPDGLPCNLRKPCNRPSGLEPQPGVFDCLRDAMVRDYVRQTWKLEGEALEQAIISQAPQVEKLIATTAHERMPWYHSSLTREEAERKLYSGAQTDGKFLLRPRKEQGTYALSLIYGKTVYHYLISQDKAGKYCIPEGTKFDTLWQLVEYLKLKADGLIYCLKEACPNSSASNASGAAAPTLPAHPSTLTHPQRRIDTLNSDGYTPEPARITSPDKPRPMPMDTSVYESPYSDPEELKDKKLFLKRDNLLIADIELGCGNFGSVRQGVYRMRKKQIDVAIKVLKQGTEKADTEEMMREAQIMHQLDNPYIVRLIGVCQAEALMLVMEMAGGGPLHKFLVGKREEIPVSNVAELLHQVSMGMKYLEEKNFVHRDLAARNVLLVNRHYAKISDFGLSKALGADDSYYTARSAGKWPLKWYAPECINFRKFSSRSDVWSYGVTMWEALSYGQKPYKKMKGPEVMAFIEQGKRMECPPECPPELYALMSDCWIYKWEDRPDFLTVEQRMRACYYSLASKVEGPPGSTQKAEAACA

[15] = target: T3, Tyrosine-protein kinase ZAP-70 (Homo sapiens); conditions: at 1 µM
[16] = target: Serine/threonine-protein kinase B-raf (Homo sapiens) (UniProt P15056); conditions: at 0.1 µM
Sequence of Serine/threonine-protein kinase B-raf (Homo sapiens) (P15056 whole entry): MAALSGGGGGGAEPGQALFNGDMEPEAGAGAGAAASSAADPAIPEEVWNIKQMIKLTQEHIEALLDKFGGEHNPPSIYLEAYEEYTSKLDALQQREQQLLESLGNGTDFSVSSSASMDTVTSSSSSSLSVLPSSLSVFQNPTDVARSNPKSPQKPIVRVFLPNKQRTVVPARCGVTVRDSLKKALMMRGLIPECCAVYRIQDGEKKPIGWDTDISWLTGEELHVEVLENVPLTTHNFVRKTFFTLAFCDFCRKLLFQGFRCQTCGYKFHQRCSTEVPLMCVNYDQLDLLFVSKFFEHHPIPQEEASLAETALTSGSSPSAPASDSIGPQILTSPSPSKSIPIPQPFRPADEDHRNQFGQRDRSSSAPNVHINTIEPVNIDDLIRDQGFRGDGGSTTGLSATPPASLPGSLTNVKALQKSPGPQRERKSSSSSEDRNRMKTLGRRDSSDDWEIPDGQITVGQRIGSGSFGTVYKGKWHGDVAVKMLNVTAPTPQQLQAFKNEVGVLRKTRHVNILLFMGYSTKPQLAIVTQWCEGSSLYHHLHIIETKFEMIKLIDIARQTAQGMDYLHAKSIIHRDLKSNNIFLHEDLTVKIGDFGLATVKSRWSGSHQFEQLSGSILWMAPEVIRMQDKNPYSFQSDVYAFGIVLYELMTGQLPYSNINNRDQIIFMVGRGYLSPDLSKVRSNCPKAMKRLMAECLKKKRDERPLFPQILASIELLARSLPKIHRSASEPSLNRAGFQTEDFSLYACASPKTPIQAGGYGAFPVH

[17] = target: Serine/threonine-protein kinase B-raf (Homo sapiens) (UniProt P15056); conditions: at 1 µM
[18] = tested on: Serine/threonine-protein kinase B-raf (Homo sapiens), P15056 [V600E]; conditions: at 0.1 µM
Sequence of Serine/threonine-protein kinase B-raf (Homo sapiens), P15056 [V600E] (P15056 whole entry V600E): as the sequence (P15056 whole entry) above, with V600E counted along it

[19] = tested on: Serine/threonine-protein kinase B-raf (Homo sapiens), P15056 [V600E]; conditions: at 1 µM
[20] = target: RAF proto-oncogene serine/threonine-protein kinase (Homo sapiens) (UniProt P04049); conditions: at 0.1 µM;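 note: values are mean CRAF kinase inhibition from profiling of the GSK Published Kinase Inhibitor Set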
Sequence of RAF proto-oncogene serine/threonine-protein kinase (Homo sapiens) (P04049 whole entry): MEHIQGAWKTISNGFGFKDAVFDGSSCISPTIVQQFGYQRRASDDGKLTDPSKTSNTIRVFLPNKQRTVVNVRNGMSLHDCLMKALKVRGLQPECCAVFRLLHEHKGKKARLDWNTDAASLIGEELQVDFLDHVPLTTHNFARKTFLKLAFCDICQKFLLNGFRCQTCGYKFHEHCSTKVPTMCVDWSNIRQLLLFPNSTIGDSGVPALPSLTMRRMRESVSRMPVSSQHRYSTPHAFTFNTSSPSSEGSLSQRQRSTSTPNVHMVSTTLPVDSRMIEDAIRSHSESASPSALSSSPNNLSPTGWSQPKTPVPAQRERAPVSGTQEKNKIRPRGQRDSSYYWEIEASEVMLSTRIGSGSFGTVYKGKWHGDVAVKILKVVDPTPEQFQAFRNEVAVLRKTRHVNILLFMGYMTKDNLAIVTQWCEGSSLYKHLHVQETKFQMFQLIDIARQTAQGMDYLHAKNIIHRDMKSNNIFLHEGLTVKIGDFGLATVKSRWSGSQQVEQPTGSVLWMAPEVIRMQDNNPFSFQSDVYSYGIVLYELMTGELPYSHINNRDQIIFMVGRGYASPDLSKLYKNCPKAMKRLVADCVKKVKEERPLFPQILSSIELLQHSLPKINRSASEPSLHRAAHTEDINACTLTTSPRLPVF

Sequence of Tyrosine-protein kinase Fgr (Homo sapiens) (P09769 2-529 limits assumed): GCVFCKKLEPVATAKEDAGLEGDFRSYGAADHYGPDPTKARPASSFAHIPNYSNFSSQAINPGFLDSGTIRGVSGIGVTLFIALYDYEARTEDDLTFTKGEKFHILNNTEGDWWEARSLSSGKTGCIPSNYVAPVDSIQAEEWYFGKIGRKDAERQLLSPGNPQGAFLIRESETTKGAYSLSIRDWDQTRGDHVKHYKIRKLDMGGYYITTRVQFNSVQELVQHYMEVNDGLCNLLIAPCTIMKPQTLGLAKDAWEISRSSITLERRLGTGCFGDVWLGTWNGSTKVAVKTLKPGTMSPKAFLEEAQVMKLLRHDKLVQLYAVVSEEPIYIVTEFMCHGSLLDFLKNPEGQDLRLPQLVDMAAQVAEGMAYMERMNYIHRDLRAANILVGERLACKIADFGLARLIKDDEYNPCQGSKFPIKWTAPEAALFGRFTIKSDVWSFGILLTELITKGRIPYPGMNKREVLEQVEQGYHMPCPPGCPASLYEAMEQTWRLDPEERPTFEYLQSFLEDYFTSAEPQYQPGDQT

| Structure (SMILES) | inhibition [1] | inhibition [2] | inhibition [3] | inhibition [4] | inhibition [5] | inhibition [6] | inhibition [7] | inhibition [8] | inhibition [9] | inhibition [10] | inhibition [11] | inhibition [12] | inhibition [13] | inhibition [14] | inhibition [15] | inhibition [16] | inhibition [17] | inhibition [18] | inhibition [19] | inhibition [20] |
| --- | --- | --- | --- | --- | --- | --- | --- | --- | --- | --- | --- | --- | --- | --- | --- | --- | --- | --- | --- | --- |
| Cc1cccc2c1NC(=O)/C2=N\Nc1ccc(S(N)(=O)=O)cc1 | 1.63% | 0.52% | 4.37% | -0.48% | -0.65% | 2.88% | 8.43% | 3.4% | -0.5% | 3.05% | 1.39% | 0.81% | -0.24% | 2.59% | 2.59% | 3.47% | 4.79% | 2.89% | 3.31% | -3.52% |
| CCn1c(-c2nonc2N)nc2ccccc21 | -0.03% | 2.86% | 4.31% | 2.69% | 0.59% | 0.25% | 0.31% | 3.23% | -0.21% | 1.05% | 0.63% | -0.03% | -1.08% | 1% | -0.17% | 3.74% | 4.94% | 3.64% | 4.52% | 2.9% |
| CCc1nn2ncccc2c1-c1ccnc(NC2CC2)n1 | 1.27% | 3.49% | 3.74% | 0.02% | 2.1% | 3.16% | 3.41% | -7.04% | 2.1% | -0.14% | 3.06% | 1.2% | 6.6% | 1.02% | -2.31% | 2.93% | 4.97% | 3.84% | 3.79% | 0.39% |
| NC(=O)c1sc(-n2cnc3ccc(C(F)(F)F)cc32)cc1OCc1ccccc1Br | 2.14% | 3.5% | 1.54% | 1.4% | 4.1% | 1.91% | 1.02% | -2.48% | -3.62% | 3.13% | 2.95% | 2.93% | 6.95% | 2.64% | 2.31% | 6.14% | 7.4% | 5.99% | 6.42% | -1.07% |
| NS(=O)(=O)c1ccc(N/N=C2\C(=O)Nc3ccc4ncccc4c32)cc1 | 6.88% | 8.01% | 42.4% | 11% | 59.6% | 23.9% | 73.2% | 35.1% | 33.5% | 7.02% | 41.9% | 9.32% | 48.2% | 3.49% | 18.7% | 15% | 60.2% | 14.6% | 60.8% | -0.71% |
| COc1cc2c(cc1Nc1nc(Nc3ccsc3C(N)=O)c3cc[nH]c3n1)N(C(=O)CN(C)C)CCC2(C)C | 4.78% | 1.11% | 6.75% | 1.44% | 1.83% | 4.2% | 13% | 0.35% | -1.34% | 3.88% | 18.6% | 2.57% | 0.61% | 2.36% | 14.9% | 6.5% | 14.9% | 7.15% | 14% | 1.55% |
| N#Cc1c(NC(=O)c2ccc(F)cc2)sc2c1CCCC2 | 1.31% | 2.11% | 1.83% | 0.3% | 1.63% | -2.18% | 0.66% | -4.75% | -1.49% | 0.28% | 2.87% | 0.59% | 4.07% | 1.26% | 2.47% | 1.72% | 3.03% | 1.04% | 2.86% | -3.13% |
| COc1ccc(-c2oc3ncnc(N)c3c2-c2ccc(NC(=O)Nc3cc(C(F)(F)F)ccc3F)cc2)cc1 | 48.5% | 17% | 61% | 47.8% | 96.7% | 22.1% | – | 12.7% | 0.14% | 8.25% | 49.4% | 15.7% | 80.1% | 0.23% | 4.77% | 6.96% | 19.6% | 8.1% | 23.9% | 2.02% |
| CN1CCC(n2cnc(-c3ccc(F)cc3)c2-c2ccnc(N)n2)CC1 | 4.3% | 4.22% | 8.36% | -0.81% | 2.41% | -0.36% | 1.76% | -8.15% | -0.01% | 1.97% | 7.48% | 2.09% | 13.4% | 1.2% | 2.81% | 1.83% | 5.24% | 1.74% | 5.35% | -0.57% |
| CC1=C(C(=O)Nc2cc(Cl)c3[nH]ncc3c2)C(c2ccc(C(F)(F)F)cc2)CC(=O)N1 (stereo not drawn) | 2.25% | 2.78% | 4.88% | -0.55% | -1.53% | 1.66% | 3.1% | -4.83% | -1.04% | 3.7% | 5.41% | 6.96% | 27.4% | 3.23% | 3.9% | 9.34% | 35.7% | 10.2% | 35.6% | 0.78% |
| CS(=O)(=O)CCNCc1coc(-c2ccc3ncnc(Nc4ccc(OCc5ccccc5)cc4)c3c2)c1 | 1.09% | 3.94% | 14.9% | 3.16% | 2.3% | 3.27% | 9.61% | -1.74% | 0.61% | 2.35% | 2.91% | 4.14% | 26.2% | 1.16% | 2.06% | 3.09% | 6.31% | 3.49% | 3.25% | 2.12% |
| CCn1c(-c2nonc2N)nc2cnc(Oc3cccc(NC(=O)c4ccc(N(C)C)cc4)c3)cc21 | -0.05% | 0.55% | – | 2.13% | 4.41% | 0.6% | 1.09% | -1.65% | -0.04% | 0.1% | 0.87% | 0.93% | 2.45% | 1.81% | 2.72% | 1.95% | 5.71% | 2.62% | 6.32% | 0.85% |
| Cc1cccc(Nc2ncc(-c3ccccc3)o2)c1 | 1.36% | 2.72% | 9.59% | 1.05% | 11% | 39.8% | 81% | -4.74% | -4.11% | 1.56% | 4.61% | 0.94% | 11.3% | 1.66% | 1.24% | 2.32% | 6.08% | 3.58% | 3.05% | 0.64% |
